As usually defined, the AC50 is the concentration giving half of the maximal activity seen.

Molecules are shown by their SMILES. Several values for one entry are separate records, joined by “and”; a condition that tells them apart may be missing. Equal entries are not always repeated. Inconclusive results are not listed. A structure can be active in one record and inactive in another. Activity calls are given as the source filed them. The calls were made as follows, unless noted: active = hit-call score of the fitted dose curve at least 0.9, where 1 is the maximum; inactive = score below 0.9.

AC50 and outcome data for 18 molecules are collected here from PubChem BioAssay (EPA / NIEHS).

Assay [1] in a line: CCTE_Mundy_HCI_Cortical_Synap_Neur_Matur_BPCount: CCTE's Synaptogenesis and Neurite Maturation Assay in rat cortical cells for Branch Point Count, Mundy Lab (AID 2284211). In short, it runs like this:
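Branch point number is quantified by automated imaging of fluorescently labelled neurites and synapses in rat primary cortical neurons exposed from DIV 7 to DIV 12. Activity is analysed relative to DMSO negative control.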

A short description of assay [2]: CCTE_Mundy_HCI_Cortical_NOG_NeuriteCount: CCTE's Neurite Outgrowth Assay in rat cortical cells for Neurite Count, Mundy Lab (AID 2284212).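 Also: cells fixed about two days after chemical exposure began.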 Summed up: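 Neurite number per cell from high-content imaging of betaIII-tubulin immunostaining, with Hoechst nuclear counterstain.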
Assay [3] in a line: CCTE_Mundy_HCI_Cortical_NOG_NeuriteLength: CCTE's Neurite Outgrowth Assay in rat cortical cells for Neurite Length, Mundy Lab (AID 2284213).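 As to AC50: neurites imaged about 48 to 50 h after chemical exposure began.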 Summed up: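 Neurite length was read by high-content imaging of βIII-tubulin-labelled neurites in rat primary cortical cultures. Activity was fitted relative to DMSO.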
Assay [4] can be described thus: CCTE_Mundy_HCI_Cortical_Synap_Neur_Matur_NeuriteLength: CCTE's Synaptogenesis and Neurite Maturation Assay in rat cortical cells for Neurite Length, Mundy Lab (AID 2284214). In short, it runs like this: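 Rat primary cortical cells were plated, treated with AraC at DIV 5 to arrest glial growth, then chemical-dosed with media change at DIV 7 through DIV 12. Fixed cells stained for MAP2, synaptophysin and Hoechst; neurite length quantified by high-content imaging.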

Assay [5] is described as follows: CCTE_Mundy_HCI_Cortical_Synap_Neur_Matur_NeuriteSpotCountPerNeuron: CCTE's Synaptogenesis and Neurite Maturation Assay in rat cortical cells for Neurite Spot Count per Neuron Count, Mundy Lab (AID 2284215). Summed up:
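Rat cortical primary cultures; AraC DIV 5 to arrest glia; dosing + media change DIV 7; fixed DIV 12. Anti-MAP2/anti-synaptophysin, Hoechst nuclei; HCI puncta count per neuron, positive fitting direction vs DMSO.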

A short description of assay [6]: CCTE_Mundy_HCI_Cortical_Synap_Neur_Matur_SynapseCount: CCTE's Synaptogenesis and Neurite Maturation Assay in rat cortical cells for Synapse Count, Mundy Lab (AID 2284218). In short, it runs like this: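 Rat primary cortical cells in 96-well plates received AraC at DIV 5 and were dosed with chemicals at DIV 7 with media change, through DIV 12 (288.33 h). Synapses per neuron counted by high-content imaging of MAP2/synaptophysin/Hoechst staining, versus DMSO baseline.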

Assay [7] in a line: CCTE_Mundy_HCI_Cortical_Synap_Neur_Matur_NeuriteCount: CCTE's Synaptogenesis and Neurite Maturation Assay in rat cortical cells for Neurite Count, Mundy Lab (AID 2284222).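 As to outcome: exposure from day 7 to day 12 in vitro with readout at day 12.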 Summed up: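 Chemical exposure runs DIV 7–12 in rat cortical cultures, glia suppressed by AraC at DIV 5; measurement is at DIV 12. Imaging-derived neurite counts are fitted against DMSO baseline.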
Assay [8] in a line: CCTE_Mundy_HCI_hNP1_Pro_ResponderAvgInten: CCTE's Proliferation Assay in human neuroprogenitor cells, Mundy Lab (AID 2284224; active = hit-call score of the fitted dose curve at least 0.9, where 1 is the maximum). Summed up: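 Proliferation was scored as BrdU labelling intensity in human neural progenitors derived from WA09 embryonic cells, measured 26.25 hours after chemical dosing. Activity was fitted relative to DMSO.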
The nature of assay [9]: TAMU_PeakParms_SingleDonor1434_Chronotropy: Texas A&M University (TAMU) 1.5-hr Human Induced Pluripotent Stem Cell (iPSC)-derived Cardiomyocytes Calcium (Ca+2) Flux Assay for Cardiotoxicity: Chronotropy (changes in peak frequency) (AID 2284217). Conditions: actives raise or lower the signal. In short, it runs like this: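 Beat frequency of single-donor iPSC cardiomyocytes was recorded through a calcium-sensitive dye 1.5 hours after exposure to four concentrations up to 100 uM. An EC05 point of departure was derived.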

Assay [10] in a line: CCTE_Mundy_HCI_hN2_NOG_NeuriteCount: CCTE's Neurite Outgrowth Assay in human hN2 cells for Neurite Count, Mundy Lab (AID 2284219; active = hit-call score of the fitted dose curve at least 0.9, where 1 is the maximum). In short, it runs like this: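 In this morphology assay, hNP1-derived neurons received test chemical 2 h post-plating and were fixed two days later in warm paraformaldehyde/sucrose containing Hoechst 33342. Neurites, labelled by rabbit anti-βIII-tubulin (1:800) and Alexa Fluor-488 (1:500), were counted automatically.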

The nature of assay [11]: CCTE_Mundy_HCI_hN2_NOG_NeuriteLength: CCTE's Neurite Outgrowth Assay in human hN2 cells for Neurite Length, Mundy Lab (AID 2284220; active = hit-call score of the fitted dose curve at least 0.9, where 1 is the maximum). Summed up:
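Plate hNP1-derived neurons, then add chemical 2 h later as a 1/10 dilution. Stain with anti-βIII-tubulin then Alexa Fluor-488 secondary, and image automatically to measure neurite length.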

Assay [12] is described as follows: CCTE_Mundy_HCI_hN2_NOG_NeuronCount: CCTE's Neurite Outgrowth Assay in human hN2 cells for Neuron Count, Mundy Lab (AID 2284221; active = hit-call score of the fitted dose curve at least 0.9, where 1 is the maximum). Summed up:
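Read-out is the number of betaIII-tubulin-positive neurons imaged by automated high-content analysis, with DMSO as negative control.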

Assay [13] in a line: UKN4_HCS_LUHMES_cell_viability: Viability Assessment in the University of Konstanz (UKN) Leist Lab Neurite Outgrowth Assay in human LUHMES cells (UKN4) (AID 2284232). In short, it runs like this:
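LUHMES cells differentiated 2 days, replated without cAMP/GDNF, then exposed to compounds for 24 h from attachment. Viability read by high-content fluorescence imaging after 30 min live-staining with H-33342 and calcein-AM; bidirectional fit relative to DMSO baseline.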

Assay [14] is described as follows: BSK_BT_PBMCCytotoxicity: PBMC Cytotoxicity Assessment in the BioMAP Diversity Plus: BT Assay (AID 2284225).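 Also: PBMC viability measured by Alamar Blue dye reduction fluorescence.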 The following applies: primary human B cells with PBMC. In short, it runs like this:
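75,000 cells/well; cpd 1 h → SEB + TSST-1 (20 ng/mL final each) → 90 h → Alamar Blue 6 h → fluor. 546/580 nm. DMSO = neg. control/baseline.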

Read-out in assay [15]: Secreted IgG (sIgG), gene 3500
Briefly: BSK_BT_sIgG: BioMAP Diversity Plus: BT Assay for Secreted IgG (sIgG) Biomarker Activity (AID 2284226). The following applies: primary human B cells with PBMC. In short, it runs like this:
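B cells co-cultured with PBMC were dosed with chemical and secreted IgG quantified by ELISA at 24 h. Activity was fitted in the positive direction relative to DMSO as negative control and baseline.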

The nature of assay [16]: BSK_BT_Bcell_Proliferation: Viability Assessment in the BioMAP Diversity Plus: BT Assay for B cell Proliferation (AID 2284227). Conditions: primary human B cells with PBMC. Summed up: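 SRB-based protein staining (0.1% SRB after 10% TCA fixation, 560 nm) quantifies proliferation in human B cells co-cultured with PBMC, 72 h post-dosing, with signal gain scored relative to DMSO negative control.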

Read-out in assay [17]: Interleukin 6 (IL6), IL6 (gene 3569)
The experiment in a line: BSK_BT_xIL6: BioMAP Diversity Plus: BT Assay for Interleukin 6 (IL6) Biomarker Activity (AID 2284228). The following applies: primary human B cells with PBMC. Summed up:
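B cells and peripheral blood mononuclear cells (human primary co-culture) were dosed with chemical, and after 24 h IL-6 released into the medium was measured by Luminex xMAP. Responses were analysed as gain of signal over DMSO control.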

Read-out in assay [18]: Interleukin 17A (IL17A), IL17A (gene 3605)
Briefly: BSK_BT_xIL17A: BioMAP Diversity Plus: BT Assay for Interleukin 17A (IL17A) Biomarker Activity (AID 2284229). Conditions: primary human B cells with PBMC. In short, it runs like this: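 Secreted IL-17A was the measured endpoint, read by Luminex xMAP multiplex in supernatants of a human B cell/PBMC co-culture harvested 24 h after chemical dosing. Signal increase relative to DMSO defined activity.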

Read-out in assay [19]: Tumor necrosis factor (Homo sapiens) (UniProt P01375)
Briefly: BSK_BT_xTNFa: BioMAP Diversity Plus: BT Assay for Tumor necrosis factor alpha (TNF-alpha) Biomarker Activity (AID 2284230). Conditions: primary human B cells with PBMC. Summed up:
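Compounds were added to a B cell plus PBMC co-culture, and after 24 h secreted TNF-alpha was quantified with Luminex xMAP technology, with responses fitted upward from the DMSO control.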

Read-out in assay [20]: Vascular cell adhesion molecule 1 (VCAM1), VCAM1 (gene 7412)
The experiment in a line: BSK_MyoF_VCAM1: BioMAP Diversity Plus: MyoF Assay for Vascular cell adhesion molecule 1 (VCAM1) Biomarker Activity (AID 2284231). Conditions: primary human lung fibroblasts. Summed up:
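ELISA read-out of VCAM-1 on human lung fibroblasts 24 h after chemical treatment, with positive-direction curve fitting relative to DMSO controls. Parallel cultures were stained with sulforhodamine B for total protein to flag overt cytotoxicity.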

Chain of Tumor necrosis factor (Homo sapiens) (P01375 whole entry, looked up): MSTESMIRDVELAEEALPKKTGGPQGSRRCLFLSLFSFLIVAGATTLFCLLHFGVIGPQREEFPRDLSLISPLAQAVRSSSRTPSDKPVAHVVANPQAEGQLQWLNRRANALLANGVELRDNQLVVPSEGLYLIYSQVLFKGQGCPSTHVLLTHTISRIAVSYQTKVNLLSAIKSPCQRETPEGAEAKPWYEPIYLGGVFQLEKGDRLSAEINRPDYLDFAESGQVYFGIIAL

Turning to `COC(=O)Nc1nc2ccccc2[nH]1`, the AC50 is 4.14 µM (active) in [1], 12.5 µM (active) in assay [3] and 4.05 µM (active) in [4]. Moreover, the result in [2], in [5], in assay [6], in assay [7] and in [8] was inactive.
In the case of `O=P(OCCCl)(OCCCl)OCCCl`, in assay [9], the outcome was inactive.
As for `OCCOCCO`, the molecule was called inactive in [1], in assay [2], in assay [3], in [4], in [5] and in assay [6]. Moreover, the result in assay [10], in [11], in assay [12], in [7] and in assay [8] was inactive.
On to `ClC1=C(Cl)[C@]2(Cl)[C@H]3[C@H]([C@@H]4C=C[C@H]3C4)[C@@]1(Cl)C2(Cl)Cl`, for which the result in assay [9] was inactive.
On to `CC(C)(C)C(O)(CCc1ccc(Cl)cc1)Cn1cncn1` (stereo unspecified), for which the AC50 is 11.2 µM (active) in [1] and 10.2 µM (active) in [4]. The result in [2], in [3], in assay [5], in assay [9], in assay [6] and in assay [11] was inactive. The outcome in [7] and in assay [8] was inactive.
Turning to `[O-][Cl+]O`, the outcome in [1], in assay [2], in assay [3], in [4], in assay [5] and in assay [6] was inactive. Moreover, the result in assay [7] was inactive.
Take `CNC(=O)Oc1cccc2c1OC(C)(C)C2`: the result in assay [1], in [2], in assay [3], in assay [4], in assay [5] and in assay [6] was inactive. Further, in [7], the molecule was called inactive.
`CCC[CH2][Sn]([Cl])([CH2]CCC)[CH2]CCC`: the AC50 in assay [1] was 0.0481 µM (active); in [2] it was 0.112 µM (active); in [3] it was 0.0882 µM (active); in assay [4], 0.0468 µM (active); in [5], 0.037 µM (active); in assay [6], 0.0569 µM (active). For the same molecule, the AC50 in assay [8] is 0.188 µM (active); in assay [13], 0.159 µM (active). Moreover, the call in assay [7] was inactive.
As for `CCCCOC(=O)c1ccccc1C(=O)OCc1ccccc1`, the AC50 in assay [1] is 10 µM (active). Also, the call in assay [2], in assay [3], in assay [4], in assay [5], in assay [6] and in [7] was inactive. Besides, in [8], the call was inactive.
`C1=Cc2cccc3cccc1c23`: the AC50 in assay [9] was 50 µM (active).
In the case of `CN(C)[C@@H]1C(=O)C(C(N)=O)=C(O)[C@@]2(O)C(=O)C3=C(O)c4c(O)cccc4[C@@](C)(O)[C@H]3C[C@@H]12`, in assay [1], the AC50 was 0.474 µM (active). The result in [2], in [3], in assay [4], in assay [5], in [6] and in [7] was inactive.
Regarding `ClC1=C(Cl)C2(Cl)C3C(Cl)C=CC3C1(Cl)C2(Cl)Cl` (stereo unspecified), the AC50 in [1] is 13.3 µM (active); in assay [2], 17.6 µM (active); in assay [3], 22.5 µM (active); in assay [4], 13.4 µM (active); in assay [5], 10.5 µM (active); in assay [6] it was 10.6 µM (active). Also, the AC50 in [10] was 5 µM (active); in [11] it was 4.18 µM (active); in assay [12] it was 2.86 µM (active); in assay [7] it was 14.9 µM (active); in assay [8], 13.4 µM (active). In addition, the outcome in assay [9] was inactive.
Take `CC(C)COC(=O)c1ccccc1C(=O)OCC(C)C`: the AC50 in assay [1] was 76.7 µM (active); in assay [4], 80.2 µM (active); in assay [5], 77.8 µM (active); in assay [6], 79.6 µM (active); in assay [7], 88.7 µM (active). Besides, the molecule was called inactive in assay [2], in assay [3] and in assay [8].
Consider `Nc1cc(Cl)cc(C(=O)O)c1Cl`, for which the call in [1], in assay [2], in assay [3], in assay [4], in [5] and in assay [6] was inactive. The outcome in [10], in assay [11], in [12] and in assay [7] was inactive.
With `COP(=S)(OC)SCN1C(=O)c2ccccc2C1=O`, the molecule was classed as inactive in assay [1], in assay [2], in assay [3], in [4], in [5] and in assay [6]. Also, the outcome in [7] and in [8] was inactive. Further, the AC50 is 33.5 µM (active) in assay [10], 31.1 µM (active) in [11] and 23.1 µM (active) in [12].
Take `CCNS(=O)(=O)C(F)(F)C(F)(F)C(F)(F)C(F)(F)C(F)(F)C(F)(F)C(F)(F)C(F)(F)F`: the outcome in assay [14], in assay [16], in [17], in [18] and in assay [19] was inactive. The AC50 is 22.5 µM (active) and 30 µM (active) in assay [15]; 19.1 µM (active) in [18]; 30 µM (active) and 40.3 µM (active) in assay [20].
`CCCCCCCCn1sccc1=O`: the outcome in assay [9] was inactive.
`Clc1ccc(C(c2ccc(Cl)cc2)C(Cl)(Cl)Cl)cc1`: the result in [9] was inactive.
